From PubChem BioAssay
KinaseGlo FLuc: Kinase-Glo luciferase inhibition (counter-screen); Kinase-Glo luciferase, ATP luminescence, 8 min; Potency, µM (top dose mostly 38.3 µM), inactives show at the highest dose activity change, negative = inhibition, actives largely listed as inhibitors; 200,000 compounds, 0.28% hits; Q27757; also: % is scaled to controls: 0 for no effect and ±100 for the full control effect; nearly all actives have a fitted effect of over 60% in size
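Luminescence was the read-out, taken after 8-minute incubation at ambient temperature. Luciferase turned over luciferin with 10 uM ATP in imidazole pH 7.2 buffer containing KCl, MgCl2, Tween 20 and BSA.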
Rab9 prom act: activators of Rab9 promoter | Huh7 Rab9 promoter-luciferase reporter, luminescence, 24 h | Potency, µM (doses to about 9.22 µM), without a hit: at the highest dose activation, negative = inhibition, usual class: activators | 320,000 compounds, 2.8% hits | AID 485297; also: % of control where 0% means no effect; nearly all actives have a fitted effect of over 60% in size
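Rab9 promoter-driven luciferase in stably transfected Huh7 cells; 1500 cells/well rested 2 h, exposed to compound in DMSO for 24 h at 37 °C, 5% CO2. Luminescence read 10 min after adding luciferase reagent at ambient temperature.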
ELG1 genotoxic: induces genotoxicity in HEK293T cells with luciferase-tagged ELG1; HEK293T ELG1-luciferase reporter, luminescence, 16 h; 330,000 compounds, 1.3% hits; Potency, µM (top dose mostly 46 µM), without a hit: at the highest dose activity change, positive = activation, most hits filed as activators; AID 504466; also: % of control where 0% means no effect; nearly all actives have a fitted effect of over 60% in size
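HEK293T cells expressing luciferase-tagged ELG1 were exposed to compound or DMSO vehicle for 16 hr at 37 °C and 5% CO2. Luciferase activity was then measured with ONE-Glo after 30 min at room temperature.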
NPC1 promoter act: activates the NPC1 promoter; 320,000 compounds, 2.4% hits; Huh7 NPC1 promoter luciferase reporter, 24 h; Potency, µM (top dose mostly 9.22 µM), without a hit: at the highest dose activation, hits mostly activators; also: % of control where 0% means no effect; nearly all actives have a fitted effect of over 60% in size
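Readout is luciferase luminescence, reflecting NPC1 promoter activation in stably transfected Huh7 cells after 24 h compound exposure at 37 °C in reduced-serum medium with 10% FBS.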
FLuc counter: counter-screen for miR-21 project: firefly luciferase inhibitors or activators; AID 588342; Potency, µM (highest dose often 57.5 µM), without a hit: at the highest dose activity change, negative = inhibition, hits mostly inhibitors; 360,000 compounds, 6.9% hits; P08659; purified FLuc, Km substrates, luminescence inhibition;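 also: plate controls were vehicle for no effect and reference inhibitor for full effect; nearly all actives have a fitted effect of over 55% in size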
Target sequence (P08659 whole entry, looked up): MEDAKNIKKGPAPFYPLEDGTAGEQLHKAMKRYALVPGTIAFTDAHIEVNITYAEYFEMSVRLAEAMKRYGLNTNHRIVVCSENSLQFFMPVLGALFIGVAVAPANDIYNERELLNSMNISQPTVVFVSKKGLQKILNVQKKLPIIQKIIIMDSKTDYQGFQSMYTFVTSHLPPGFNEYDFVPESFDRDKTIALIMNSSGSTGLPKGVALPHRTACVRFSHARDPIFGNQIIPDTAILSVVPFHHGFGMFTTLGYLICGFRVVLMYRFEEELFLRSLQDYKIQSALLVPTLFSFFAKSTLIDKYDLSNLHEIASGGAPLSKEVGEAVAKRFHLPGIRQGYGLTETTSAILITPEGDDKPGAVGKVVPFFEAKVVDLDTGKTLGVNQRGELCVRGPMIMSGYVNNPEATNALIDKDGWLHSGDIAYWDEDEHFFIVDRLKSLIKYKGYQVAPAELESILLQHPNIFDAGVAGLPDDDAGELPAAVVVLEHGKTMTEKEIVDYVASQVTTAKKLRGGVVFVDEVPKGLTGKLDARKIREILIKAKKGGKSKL
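Purified P. pyralis luciferase (10nM final) with 10uM D-luciferin and 10uM ATP (Km levels) in 50mM Tris acetate pH 7.5, 10mM Mg acetate, 0.01% Tween-20, 0.05% BSA; qHTS 6-point titration, ~60 µM downward; luminescence read.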
SMN2 splice up: SMN2 splice variant enhancement. 210,000 compounds, 2.8% hits. Potency, µM (titrated, usually from 46.1 µM), without a hit: at the top dose activity change, positive = activation, usual class: activators. HEK293 SMN2-luciferase splicing reporter, luminescence, 30-36 h; also: % of control where 0% means no effect; nearly all actives have a fitted effect of over 55% in size
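HEK293 cells carry an SMN2 minigene-luciferase reporter in which exon 7 inclusion puts luciferase in frame. Cells were seeded at 2000 cells/well, attached for 10-12 hours, then exposed to compounds for 30-36 hours at 37C before ONE-Glo luminescence.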
Starred values were filed as active, the others as inactive; [ ] = remark or other dose. Most compounds without a hit are left out; they make up all but 7.5% or so of the library. Calls follow the shape of the dose curve; as a rule, active = well fitted curve in the direction sought with a large enough effect; inconclusive = small, poorly fitted or top-dose-only effect, or another doubt; inactive = no such curve, though single readings can be large; an effect the other way counts as inactive or inconclusive. Potency is read from the fitted curve at half-maximal effect.

Results for O=C(Nc1ccc(C(=O)N2CCCC2)cc1)c1ccccc1F ?
KinaseGlo FLuc: inconclusive; Rab9 prom act: inconclusive; ELG1 genotoxic: 8.2µM*; NPC1 promoter act: inconclusive; FLuc counter: inconclusive; SMN2 splice up: inconclusive

How did Cc1ccc(/C=C/C(=O)Nc2cccc(S(=O)(=O)N3CCOCC3)c2)o1 do in these assays?
KinaseGlo FLuc: 1.3%; Rab9 prom act: -0.6%; ELG1 genotoxic: -1.3%; NPC1 promoter act: 6.4%; FLuc counter: inconclusive; SMN2 splice up: -15.2%

How did COc1cccc(-c2csc(NC(=O)Oc3ccccc3)n2)c1 do in these assays?
KinaseGlo FLuc: -9.0%; Rab9 prom act: 0.9%; ELG1 genotoxic: 21.3%; NPC1 promoter act: 24.7%; FLuc counter: 12µM*; SMN2 splice up: -6.5%

How did COc1ccc(NC(=O)Nc2ccccc2C(N)=O)cc1 do in these assays?
KinaseGlo FLuc: 8.91µM*; Rab9 prom act: 0.9%; ELG1 genotoxic: 7.1%; NPC1 promoter act: -6.5%; FLuc counter: 5.36µM*; SMN2 splice up: 10.3%

Results for COc1ccccc1/C=C/C=N/NC(=O)c1cccs1 ?
Rab9 prom act: 3.16µM*; ELG1 genotoxic: inconclusive; NPC1 promoter act: 2.51µM*; FLuc counter: 10.7µM*

What do the screens show for `COc1ccc(N2C(S)=C(C#N)C(=O)NC2c2ccc(OC)c(OC)c2)cc1` (configuration not stated)?
KinaseGlo FLuc: 0.2%; Rab9 prom act: -4.7%; ELG1 genotoxic: 5.6%; NPC1 promoter act: -6.9%; FLuc counter: inconclusive

How did Cc1cc(C)nc(SCc2csc(-c3ccccc3)n2)n1 do in these assays?
KinaseGlo FLuc: 0.7%; Rab9 prom act: 1.41µM*; ELG1 genotoxic: 4.61µM*; NPC1 promoter act: 2.51µM*; FLuc counter: 3.38µM*; SMN2 splice up: 5.01µM*

Results for COc1ccc2c(COC(=O)c3n[nH]c4ccccc34)cc(=O)oc2c1 ?
KinaseGlo FLuc: -6.4%; Rab9 prom act: 3.55µM*; ELG1 genotoxic: inconclusive; NPC1 promoter act: 3.16µM*; FLuc counter: 3.01µM*; SMN2 splice up: 20µM*

How did Cc1ccc(C(=O)N[C@H](C(=O)OCC(=O)NC2CCS(=O)(=O)C2)C(C)C)cc1 (some centres not stated) do in these assays?
KinaseGlo FLuc: 0.7%; Rab9 prom act: -4.5%; ELG1 genotoxic: 2.4%; NPC1 promoter act: 0.4%; FLuc counter: 5.7%; SMN2 splice up: 10.3%

How did NNC(=O)c1ccc(Cn2cc(Cl)cn2)o1 do in these assays?
Rab9 prom act: -0.9%; ELG1 genotoxic: -0.4%; NPC1 promoter act: -5.4%; FLuc counter: -16.0%

How did Cc1ccc(C)c(NC(=O)Cn2cc(S(=O)(=O)c3ccc(F)cc3)c(=O)c3cc(F)ccc32)c1 do in these assays?
FLuc counter: 1.1%; SMN2 splice up: -7.5%

How did O=C(OCC(=O)N1CCCCCC1)c1ccc[nH]c1=O do in these assays?
ELG1 genotoxic: 0.2%

Results for Cc1nc(C(F)(F)F)ccc1C(=O)Nc1ccccc1N1CCOCC1 ?
Rab9 prom act: 14.5%; ELG1 genotoxic: -0.2%; NPC1 promoter act: -3.1%; FLuc counter: 0.0%

How did CC(C)CC(=O)/C=C/n1c(=S)oc2ccccc21 do in these assays?
KinaseGlo FLuc: -2.7%; Rab9 prom act: -46.0%; ELG1 genotoxic: -15.6%; NPC1 promoter act: -32.0%; FLuc counter: 0.953µM*; SMN2 splice up: -67.9%

What do the screens show for `Cn1nccc1C(=O)Nc1sc2c(c1C(N)=O)CCCC2`?
KinaseGlo FLuc: -1.5%; Rab9 prom act: inconclusive; ELG1 genotoxic: inconclusive; NPC1 promoter act: 25.2%; FLuc counter: 9.53µM*; SMN2 splice up: 5.0%

Results for CC(C)(C)OC(=O)N1CCC(c2c(C(=O)N3CCN(c4ccccc4F)CC3)cnn2C(C)(C)C)CC1 ?
FLuc counter: -7.2%

What do the screens show for `N#Cc1ccc(OCc2ccc(C(=O)O)o2)cc1`?
Rab9 prom act: 11.0%; ELG1 genotoxic: 0.2%; NPC1 promoter act: -5.4%; FLuc counter: inconclusive

How did CCN(C(=O)Cn1c(=O)n(-c2ccccc2)c(=O)c2ccc(C(=O)NCc3ccc4c(c3)OCO4)cc21)c1cccc(C)c1 do in these assays?
FLuc counter: 2.0%; SMN2 splice up: -13.8%

What do the screens show for `COc1cccc(NC(=O)c2ccc(NC(C)=O)cc2)c1`?
KinaseGlo FLuc: -2.5%; Rab9 prom act: inconclusive; ELG1 genotoxic: inconclusive; NPC1 promoter act: 18.1%; FLuc counter: inconclusive; SMN2 splice up: -3.7%

How did COc1ccc(CNc2oc(/C=C/c3cccc(OC)c3)nc2C#N)cc1 do in these assays?
FLuc counter: -7.1%; SMN2 splice up: -25.3%

How did Cc1oc2cc3oc(=O)c(CCC(=O)NCCC(=O)O)c(C)c3cc2c1C do in these assays?
Rab9 prom act: 0.2%; ELG1 genotoxic: 10.6%; NPC1 promoter act: -3.9%; FLuc counter: 12µM*

How did O=C1NC(=O)/C(=C/c2cc3c(cc2Br)OCO3)S1 do in these assays?
Rab9 prom act: 3.1%; ELG1 genotoxic: 0.5%; NPC1 promoter act: -2.5%; FLuc counter: inconclusive

Results for O=C(NCC(O)c1ccccc1)c1ccccc1 (configuration not stated) ?
Rab9 prom act: 3.98µM*; ELG1 genotoxic: inconclusive; NPC1 promoter act: 2.82µM*; FLuc counter: 21.3µM*

What do the screens show for `Cc1coc(C)c1C(=O)Nc1ccc2ccccc2c1`?
Rab9 prom act: 2.82µM*; ELG1 genotoxic: inconclusive; NPC1 promoter act: 3.55µM*; FLuc counter: 10.7µM*

Results for Fc1ccc(CSc2nc3ccccc3[nH]2)cc1 ?
KinaseGlo FLuc: -16.4%; Rab9 prom act: 1.41µM*; ELG1 genotoxic: inconclusive; NPC1 promoter act: 2.82µM*; FLuc counter: 4.78µM*; SMN2 splice up: 11.2µM*

Results for COc1ccc(OC)c(C(=O)COC(=O)c2cccnc2Cl)c1 ?
KinaseGlo FLuc: -2.2%; Rab9 prom act: 6.3%; ELG1 genotoxic: 1.0%; NPC1 promoter act: -5.3%; FLuc counter: inconclusive; SMN2 splice up: 4.7%

How did Nc1nccnc1C(=O)OCC(=O)NCCc1ccc(S(N)(=O)=O)cc1 do in these assays?
Rab9 prom act: 3.6%; ELG1 genotoxic: -2.0%; NPC1 promoter act: -3.0%; FLuc counter: 3.4%

Results for COc1ccc(/C=C2\SC(=S)N(CC(=O)NC3C=CS(=O)(=O)C3)C2=O)cc1 (configuration not stated) ?
Rab9 prom act: 0.8%; ELG1 genotoxic: 2.3%; NPC1 promoter act: 3.2%; FLuc counter: 1.9µM*

Results for COc1cc(/C=C(\C#N)c2nc3ccccc3n2C)cc(OC)c1OC ?
FLuc counter: 19µM*; SMN2 splice up: -11.2%
